36 molecules from PubChem BioAssay (NCI) can be followed below.

Each structure is given as a SMILES string. The panel holds about 79,000 compounds, 15% with a hit somewhere; the sample as a whole holds those more often. Values without a mark were called inactive. Active and inactive are the calls of the source. No stated cut-off is given here; in the data, active means growth inhibition above about 70%; inactive means the rest.

Assay [1] is described as follows: NCI Yeast Anticancer Drug Screen. Data for the rad50 strain (AID 155).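 Further: 0% = growth of vehicle-only cultures of the same strain.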 The note with it: S. cerevisiae rad50 strain growth inhibition; at 50.0 µM; hits give high values. Summed up:
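Readout: growth inhibition relative to vehicle-treated cultures. Compound exposure was carried out in a genetically defined yeast strain deficient in DNA damage repair.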

Assay [2] is described as follows: NCI Yeast Anticancer Drug Screen. Data for the mec2-1 strain (AID 157). The note with it: S. cerevisiae mec2-1 strain, at 50.0 µM, hits give high values. Summed up:
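Readout is yeast growth inhibition, normalised to vehicle-treated controls, in the mec2-1 strain exposed to compound.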

The nature of assay [3]: NCI Yeast Anticancer Drug Screen. Data for the sgs1 mgt1 strain (AID 161).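 Further: 0% = growth of cultures given vehicle only.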 As to conditions: S. cerevisiae sgs1 mgt1 strain, at 50.0 µM, hits give high values. An outline of the steps:
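Compounds are added to genetically altered yeast, and growth is compared with cultures given vehicle alone to give percent inhibition.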

Assay [4] is described as follows: NCI Yeast Anticancer Drug Screen. Data for the cln2 rad14 strain (AID 165).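 Further: 0% = growth equal to vehicle treated cultures.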 As to conditions: S. cerevisiae cln2 rad14 strain, at 50.0 µM, hits give high values. An outline of the steps: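 Relative to vehicle controls, growth inhibition of compound-treated cln2 rad14 yeast was recorded.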
Assay [5] in a line: NCI Yeast Anticancer Drug Screen. Data for the bub3 strain (AID 167). The note with it: S. cerevisiae bub3 mutant strain, at 50.0 µM, hits give high values. An outline of the steps: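 Readout: yeast growth inhibition, expressed relative to vehicle-only wells. The test organism is a mutant strain from a panel with lesions in DNA repair or checkpoint genes.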
The nature of assay [6]: NCI Yeast Anticancer Drug Screen. Data for the mlh1 rad18 strain (AID 175). The note with it: S. cerevisiae mlh1 rad18 strain growth inhibition; at 50.0 µM; hits give high values. Summed up:
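Test agents were incubated with a yeast strain of defined genotype (DNA damage repair defect). Inhibition of growth was derived by comparison with vehicle-exposed cultures.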

Take `O=C(O)Cc1cc(CC(=O)O)cc(CC(=O)O)c1`: the growth inhibition in assay [1] was -3.8%; in assay [2], -18.8%; in assay [3], 6.05%; in assay [4], 5.2%; in assay [5] it was 1.6%; in assay [6], -17.9%.
Regarding `CC(=O)SSC12CC3CC(CC(C3)C1)C2`, the growth inhibition is -24.6% in assay [1]; -17.4% in assay [2]; -4.75% in assay [3]; -48.9% in assay [4]; 0.55% in assay [5]; -7.7% in assay [6].
Consider `CCCN1C(=O)c2cc(=O)n(Cc3ccccc3)c(O)c2C1C` (stereo unspecified), for which the growth inhibition in assay [1] was 6.95%; in assay [2], 33%; in assay [3], 4.7%; in assay [4] it was 8.4%; in assay [5], -9.45%; in assay [6] it was 13.8%.
For the molecule `c1ccc(CSc2ncnc3oc(-c4ccccc4)nc23)cc1`, the growth inhibition in assay [1] is 22.5%; in assay [2], 17.2%; in assay [3], 13.6%; in assay [4] it was 11.2%; in assay [5], 24%; in assay [6] it was 16.4%.
With `O=C(Nc1cc(Cl)c(I)c(Cl)c1)C(F)(F)F`, the growth inhibition in assay [1] was 96.6% (active); in assay [2] it was 97.4% (active); in assay [3], 96.8% (active); in assay [4], 97% (active); in assay [5] it was 79.8% (active); in assay [6], 97.5% (active).
As for `COc1ccccc1N=Nc1c(O)n(-c2ccccc2OC)c(=S)n(-c2ccc(I)cc2)c1=O`, the growth inhibition in assay [1] is 96% (active); in assay [2], 96.2% (active); in assay [3], 96% (active); in assay [4], 92.8% (active); in assay [5] it was 95.2% (active); in assay [6], 96.7% (active).
Take `N=[N+]=CC(=O)OCC(N)C(=O)O` (stereo unspecified): the growth inhibition in assay [1] was 78.7% (active); in assay [2], 82.2% (active); in assay [3], 80.2% (active); in assay [4] it was 54.6%; in assay [5], 13.2%; in assay [6], 73.9% (active).
Turning to `COc1ccc(N=Cc2ccc(C=Nc3ccc(OC)cc3)cc2)cc1`, the growth inhibition in assay [1] is 23.2%; in assay [2] it was 2.25%; in assay [3] it was 21.3%; in assay [4], -0.95%; in assay [5] it was 20.1%; in assay [6], 19.9%.
Take `CC(C)C(CN)(c1ccccc1)c1ccccc1`: the growth inhibition in assay [1] is -4.4%; in assay [2], -7.75%; in assay [3], -8.85%; in assay [4], -59%; in assay [5] it was -3.3%; in assay [6], -10.9%.
As for `CN(C)c1ccc(C=C(C(=O)O)C(=O)O)cc1`, the growth inhibition in assay [1] is -5.2%; in assay [2], 15.3%; in assay [3] it was -8.1%; in assay [4], 19.4%; in assay [5], 15.7%; in assay [6] it was 15.5%.
As to `COC(=O)[C@@H]1[C@H](OC(C)=O)CCC2[C@@]3(C[C@@H](c4ccoc4)O[C@@H]3OC)[C@H](C)CC[C@]21C(=O)OC` (stereo partly specified), the growth inhibition in assay [1] was -12.4%; in assay [2] it was -5.1%; in assay [3], -39%; in assay [4], -8.7%; in assay [5], -36.9%; in assay [6], -37.5%.
With `CC(C)(Oc1ccc(Cl)cc1)C(=O)NC1CC(C)(C)N(O)C(C)(C)C1`, the growth inhibition in assay [1] is -0.4%; in assay [2] it was 4.95%; in assay [3], -13.2%; in assay [4] it was -48.5%; in assay [5], -43.2%; in assay [6] it was -18.4%.
Take `Cc1ncc([N+](=O)[O-])n1CCSC(N)=O`: the growth inhibition is -6.75% in assay [1]; -13.6% in assay [2]; -11.2% in assay [3]; 11.4% in assay [4]; 16.8% in assay [5]; 33.5% in assay [6].
For `O=S1(=O)C=C(c2ccccc2)C1`, the growth inhibition was -8.25% in assay [1]; -2.4% in assay [2]; -19.8% in assay [3]; -33.4% in assay [4]; 4.25% in assay [5]; 8.6% in assay [6].
On to `ClC1=CC(Cl)=C2N=C(N3CCCC3)N=C3N=C(C(Cl)(Cl)Cl)N=C1N32`, for which the growth inhibition is -2.8% in assay [1]; 22.6% in assay [2]; 3.6% in assay [3]; -13.4% in assay [4]; 3.2% in assay [5]; -20.4% in assay [6].
Take `c1ccc(-c2ccccc2-c2ccccc2)cc1`: the growth inhibition was 18.1% in assay [1]; -4.8% in assay [2]; 10.6% in assay [3]; -2.75% in assay [4]; -8.15% in assay [5]; 20.8% in assay [6].
Turning to `C=CCSS/C=C/CS(=O)CC=C` (stereo unspecified), the growth inhibition is 22.6% in assay [1]; 54% in assay [2]; 75.3% (active) in assay [3]; 32% in assay [4]; 78.3% (active) in assay [5]; -19.3% in assay [6].
As for `O=C(O)c1cc(-c2c(Cl)cccc2Cl)nc2cc3ccccc3cc12`, the growth inhibition in assay [1] is 26%; in assay [2], 15.8%; in assay [3], 28.9%; in assay [4], 21.4%; in assay [5] it was 36.4%; in assay [6], 26.4%.
Consider `COc1ccc(-c2c(C(C)=O)c(-c3ccccc3)n(C3OC(CO)C(O)C(O)C3O)c(=S)c2C#N)cc1` (stereo unspecified), for which the growth inhibition in assay [1] is -17.7%; in assay [2], -3.7%; in assay [3], 6.6%; in assay [4], 3.95%; in assay [5], 1.3%; in assay [6], 6.2%.
Take `COc1ccc(-n2cnc3c(cnn3C3OC(CO)C(O)C3O)c2=O)cc1` (stereo unspecified): the growth inhibition is 8.7% in assay [1]; 2.95% in assay [2]; 8.45% in assay [3]; 23.3% in assay [4]; -4.25% in assay [5]; 3.3% in assay [6].
For the molecule `O=C(O)CC1CCCCCC1`, the growth inhibition in assay [1] is 21.9%; in assay [2], 8.25%; in assay [3], 12.8%; in assay [4], 12.9%; in assay [5] it was 32.8%; in assay [6], 12%.
Consider `CCc1ccc(COC(=O)NC)nc1`, for which the growth inhibition was 38% in assay [1]; -0.75% in assay [2]; 4% in assay [3]; -18% in assay [4]; -0.2% in assay [5]; 19.6% in assay [6].
As to `CC(=O)CC(=O)N1CCCCCC1`, the growth inhibition in assay [1] was -0.65%; in assay [2] it was -16.9%; in assay [3], 0.5%; in assay [4] it was 11.8%; in assay [5] it was -13.3%; in assay [6], 25.1%.
On to `Cn1c(=O)c2[nH]c(CCNC(=O)c3ccccc3)nc2n(C)c1=O`, for which the growth inhibition in assay [1] is 2.05%; in assay [2] it was -9.75%; in assay [3], -30.2%; in assay [4], -38.5%; in assay [5], -40.8%; in assay [6], -9.95%.
Consider `CC1(C)NN=C([N+](=O)[O-])C1c1ccccc1` (stereo unspecified), for which the growth inhibition in assay [1] is 5.95%; in assay [2], 10.7%; in assay [3] it was 7.2%; in assay [4], -14.4%; in assay [5], -11%; in assay [6], 6.65%.
With `CN(C)Cc1ccnc(Cl)n1`, the growth inhibition in assay [1] is -16.2%; in assay [2] it was 20.1%; in assay [3], -16.8%; in assay [4], -34.5%; in assay [5], -13.3%; in assay [6] it was -8.1%.
On to `c1cc2nc(c1)CSCCCCCCCSC2`, for which the growth inhibition in assay [1] is 2.05%; in assay [2], 45%; in assay [3] it was 30.2%; in assay [4] it was -3.45%; in assay [5], 52.4%; in assay [6], 23.2%.
For `O=C1c2ccccc2C(=O)N1c1ccc(Cl)cc1`, the growth inhibition in assay [1] is 3.5%; in assay [2] it was 9.9%; in assay [3], 12.6%; in assay [4], 1.2%; in assay [5] it was 22.8%; in assay [6] it was 6.85%.
Regarding `O=c1[nH]c(=O)n(C2CC(O)C(CO)O2)cc1NN=NCCc1ccccc1` (stereo unspecified), the growth inhibition in assay [1] is -24.3%; in assay [2] it was 0.75%; in assay [3], 5.05%; in assay [4], 4.85%; in assay [5], 1.9%; in assay [6], 10.8%.
Consider `CC(C)(C)C(=O)c1ccc(-c2ccccc2)cc1`, for which the growth inhibition was 17.4% in assay [1]; -5.55% in assay [2]; -6.45% in assay [3]; -56.3% in assay [4]; 6.7% in assay [5]; -2.1% in assay [6].
Take `COc1ccc(/C=C2\C=Cc3ccccc32)cc1OC`: the growth inhibition in assay [1] was -21.8%; in assay [2], -6%; in assay [3], 0.7%; in assay [4], 13.4%; in assay [5] it was 10.7%; in assay [6] it was 4.75%.
For the molecule `[N-]=[N+]=Nc1nn2cnnc2c2[nH]c3ccccc3c12`, the growth inhibition in assay [1] is 46%; in assay [2], 0.65%; in assay [3] it was 4.25%; in assay [4], -1.4%; in assay [5], -14.9%; in assay [6], 16.1%.
For `CC1=NN(C(=O)c2ccccc2)C(=O)C1N=Nc1ccc([N+](=O)[O-])cc1` (stereo unspecified), the growth inhibition was -3.3% in assay [1]; -5.5% in assay [2]; -2.5% in assay [3]; -10.8% in assay [4]; 0% in assay [5]; -3.35% in assay [6].
For `CC[C@@]12C=CC(=S)N(CCSc3ccccc3)[C@@H]1c1c(n(S(=O)(=O)c3ccc(OC)cc3)c3ccccc13)CC2`, the growth inhibition in assay [1] is -33%; in assay [2], -1.2%; in assay [3] it was 0.95%; in assay [4], -53%; in assay [5], -2.55%; in assay [6], 6%.
Turning to `COc1cc(NCCCCCCNCC(C)C)c2nccc(C)c2c1`, the growth inhibition was 53.1% in assay [1]; 44.5% in assay [2]; 62.8% in assay [3]; 18.1% in assay [4]; 37.6% in assay [5]; 21.6% in assay [6].
Turning to `CCCCC1(CN(C)C)C(=O)N(C)C(=O)N(C2CCCCC2)C1=O` (stereo unspecified), the growth inhibition is 9.15% in assay [1]; 10.2% in assay [2]; 1.4% in assay [3]; 21.9% in assay [4]; -4.2% in assay [5]; 9.6% in assay [6].
